Screening results deposited in PubChem by several laboratories.
Only some compounds are listed: those with a hit (about 22% of all), similar ones and a draw of the others.
E-sel TNF inh: TNF alpha driven E-selectin expression inhibition; HUVEC TNFa-induced E-selectin immunofluorescence, high content; inhibition, % at 2 µM; 120,000 tested, 0.71% active;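 active means inhibition above the batch mean plus 3 SD, and confirmed as a hit on visual image review, cut at about 43% in these data; inconclusive means passes the inhibition cutoff but fails visual image review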
CYP2C9 inh: blocks human cytochrome P450 2C9; P11712; CYP2C9 Supersomes, luciferin-H conversion, luminescence; inhibition, % at 5 µM; 96,000 tested, 20% active;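 active means blocking of liver enzyme CYP2C9 beyond about 50% at 5 µM, limit read from the data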
Target sequence (P11712 whole entry, looked up): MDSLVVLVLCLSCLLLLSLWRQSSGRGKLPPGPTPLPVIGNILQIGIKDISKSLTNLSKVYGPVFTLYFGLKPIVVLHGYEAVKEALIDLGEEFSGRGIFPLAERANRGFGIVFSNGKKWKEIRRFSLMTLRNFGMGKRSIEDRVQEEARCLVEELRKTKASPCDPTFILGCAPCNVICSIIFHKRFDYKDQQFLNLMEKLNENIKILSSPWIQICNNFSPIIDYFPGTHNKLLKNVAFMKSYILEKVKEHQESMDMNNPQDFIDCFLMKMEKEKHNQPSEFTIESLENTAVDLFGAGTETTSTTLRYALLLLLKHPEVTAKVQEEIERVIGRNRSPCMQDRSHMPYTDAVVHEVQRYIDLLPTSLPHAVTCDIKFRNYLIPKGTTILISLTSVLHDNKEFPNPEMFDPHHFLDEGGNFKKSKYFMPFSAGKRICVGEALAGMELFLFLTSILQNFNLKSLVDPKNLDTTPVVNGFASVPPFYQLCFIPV
F-actin modifier: alters cytoskeleton assembly in HUVEC cells. inhibition, % at 2 µM. 91,000 tested, 0.18% active. HUVEC TNFa F-actin phalloidin imaging, high content. AID 836;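 active means inhibition above the batch mean plus 3 SD and confirmed as a hit by visual image inspection, cut at about 30% in these data, passing the limit was not always enough; inconclusive means above the inhibition threshold but rejected on visual inspection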
CYP2C19 inh: human CYP2C19 inhibition; AID 778; 96,000 tested, 21% active; inhibition, % at 5 µM; P33261; CYP2C19 Supersomes, luciferin-H EGE luminescence, 30 min;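 active means CYP2C19 inhibition above a set limit at 5 µM in the primary screen, cut at about 50% in these data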
CYP2C9 act: increases human cytochrome P450 2C9 activity; P11712; recombinant CYP2C9, luciferin-H conversion, luminescence; active compounds read high; factor 1 = untreated enzyme, 0 = blocked; activation factor at 5 µM; 96,000 tested, 1.4% active;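 active means activation factor of 2 or more for CYP2C9 at a 5 µM dose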
CYP2C19 activ: cytochrome P450 2C19 (human) activation | P33261 | recombinant CYP2C19, luciferin-H EGE luminescence; active compounds read high; 0 = fully inhibited enzyme, 1 = untreated enzyme | activation factor at 5 µM | 96,000 tested, under 10 active;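 active means activation factor of at least 2 at 5 µM in the primary screen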
A number is an active result; - = inactive; ? = inconclusive; . = no result shown.

SMILES | E-sel TNF inh | CYP2C9 inh | F-actin modifier | CYP2C19 inh | CYP2C9 act | CYP2C19 activ
CCN1CCN(C(=O)c2c(-c3c(F)cccc3Cl)noc2C)CC1 | - | - | . | - | - | -
O=C(COc1ccccc1)N1CCN(C(=O)c2cccs2)CC1 | - | - | . | - | - | -
CCN(CC)c1ccc(C2CC(=O)NC3=C2C(=O)CC(C)(C)C3)cc1 (configuration not stated) | . | - | . | - | - | -
O=C1CC(c2ccccc2)CC(O)=C1C=NC1CCCCCC1 (configuration not stated) | - | - | - | - | - | -
CN(C)c1ccc(C(=O)c2ccc(N(C)C)c(N)c2)cc1N | - | - | - | 81 | - | -
CC(SCc1ccccc1)C(=O)Nc1ccc2c(c1)OCO2 (configuration not stated) | - | 73 | - | 98 | - | -
COc1ccc(C(=O)N/N=C/c2ccc(OC)c(OS(=O)(=O)c3ccccc3)c2)cc1 | - | . | . | . | . | .
Cc1cc(C(=O)OCC(=O)N2CCN(c3ccccc3)CC2)c2ccccc2n1 | - | - | - | - | 2.8 | -
CCOc1ccc(C(=O)COc2ccc(NC(C)=O)cc2)cc1 | - | - | - | - | - | -
CC(=O)c1ccc(N2CCN(C(=O)Nc3ccc(C(C)C)cc3)CC2)cc1 | - | . | . | . | . | .
COC(=O)c1sc(NC(=O)Cc2cccs2)nc1C | - | 57 | - | - | - | -
N#CCSc1nc2ccccc2c(=O)n1CCC(=O)NCCc1ccccc1 | . | - | - | - | - | -
CCOC(=O)c1ccccc1NC(=O)CSc1ncc(C(=O)OCC)c(N)n1 | - | 88.2 | - | - | - | -
COc1ccccc1N1CCN(C(CNS(=O)(=O)c2ccccc2)c2cccnc2)CC1 (configuration not stated) | - | 62 | - | 86 | - | -
COc1ccc(S(=O)(=O)Nc2cccc(C)n2)c2ccccc12 | - | - | - | 67 | - | -
Cc1ccc(C)c(/C(O)=C2\C(=O)C(=O)N(CCCn3ccnc3)C2c2ccncc2)c1 (configuration not stated) | - | 53.1 | - | - | - | -
CC1=C(C(=O)OCCOC(C)C)C(c2cc3c(cc2Br)OCO3)CC(=O)N1 (configuration not stated) | - | 65 | - | 80 | - | -
C=CCn1c(SCC(=O)NCc2ccc3c(c2)OCO3)nnc1C1CCCCC1 | - | 58 | . | 53 | - | -
O=C(/C=C/c1ccc(Cl)cc1Cl)Nc1cccc(S(=O)(=O)NC2=NCCCCC2)c1 | - | . | . | . | . | .
CCN1CCN(C(=O)/C=C/c2ccc([N+](=O)[O-])cc2)CC1 | - | . | . | . | . | .
O=C(O)CNC(=O)CC12CC3CC(CC(C3)C1)C2 | . | - | - | - | - | -
CCc1cccc(Oc2nn[nH]n2)c1 | - | - | - | - | - | -
COc1cc(/C=N\NC(=O)c2ccc(Cn3nc([N+](=O)[O-])c(Cl)c3C)o2)ccc1O | - | - | - | 65 | - | -
O=C(COC(=O)Cn1cnc2ccccc2c1=O)Nc1ccc2c(c1)OCO2 | - | . | . | . | . | .
COc1ccc(C2C(C#N)=C(N)OC3=C2C(=O)CC(C)(C)C3)c([N+](=O)[O-])c1OC (configuration not stated) | - | 71 | - | - | - | -
SMILES | E-sel TNF inh | CYP2C9 inh | F-actin modifier | CYP2C19 inh | CYP2C9 act | CYP2C19 activ
Cn1c(SCC(=O)N2CCCC2)nc2cccnc21 | - | . | . | . | . | .
Cc1ccc(-c2nn(-c3ccccc3)cc2/C=C(\C#N)c2cccc(C#N)c2)o1 | - | 64 | - | - | - | -
CCc1c(C)sc(NC(=O)C2CCCCC2C(=O)O)c1C(N)=O (configuration not stated) | - | - | - | - | - | -
COc1ccc(-c2nc(C#N)c(NCC3CCCO3)o2)cc1 (configuration not stated) | - | 68 | - | 59 | - | -
COc1ccc2nc(NCCO)[nH]c2c1 | . | - | - | - | - | -
Cc1ccc2c(Cl)c(C(=O)NCc3cccnc3)sc2c1 | - | - | - | - | - | -
Cc1ccc(S(=O)(=O)Oc2ccc3c(c2)O/C(=C\c2cccnc2)C3=O)cc1 | - | 91 | . | 72 | - | -
Cc1cccc(OCC(=O)N2CCN(C(=O)c3cccs3)CC2)c1 | - | 59 | - | 62 | - | -
CC(NC(=O)c1ccc2c(c1)OCCO2)C(=O)O (configuration not stated) | - | - | . | - | - | -
COc1ccc(N2C(=O)CSC2c2ccc3c(c2)OCO3)cc1 (configuration not stated) | - | - | - | 89 | - | -
CCOC(=O)C1=C(C)NC(C)=C(C(=O)OCC)C1c1sccc1C | - | 90 | - | 56 | - | -
C=CCn1nnnc1SCC(=O)Nc1cccc(OC)c1 | - | - | . | - | - | -
O=S(=O)(O)c1nc2ccccc2n1Cc1ccccc1 | - | - | - | - | - | -
COC(=O)C1=C(N)Oc2cc(C)n(Cc3ccco3)c(=O)c2C1c1cccc(Cl)c1 (configuration not stated) | . | 56 | - | - | - | -
O=C(Nc1ccc2c(c1)OCO2)c1cccc(S(=O)(=O)N2CCCC2)c1 | - | - | - | - | - | -
Cc1ncc(CO)c2cc(C(N)=O)c(=Nc3ccccc3)oc12 | - | - | 35.9 | - | - | -
Cc1ccc(Cl)cc1Nc1nc(-c2sc(NC(=O)c3ccccc3)nc2C)cs1 | - | 76.6 | - | 52.1 | - | -
CN1C(=O)OC2(C)CCc3ccccc3C12C (configuration not stated) | - | - | - | - | - | -
CC(C)(C)c1ccc(Cn2nnc3c(=O)[nH]c(C4CCN(C(=O)Cc5cccs5)CC4)nc32)cc1 | - | 99 | - | 91 | - | -
CCCCCCCNC(=O)c1ccc(N2CCC3(CC2)OCCO3)c([N+](=O)[O-])c1 | - | . | . | . | . | .
O=C(CNC(=O)c1ccco1)OCc1ccc(C(=O)Oc2ccccc2)cc1 | . | 58 | - | - | - | -
Cc1ccc2nnc(Cl)n2n1 | - | - | - | - | - | -
CCOC(=O)c1c(-c2ccc(C)cc2)csc1NC(=S)NC(=O)c1ccccc1 | . | 93 | - | - | - | -
O=C(N1CCOCC1)n1cnc2ccccc21 | - | . | - | . | . | .
COc1ccccc1N1CCN(S(=O)(=O)c2cccs2)CC1 | - | 83 | - | - | - | -
SMILES | E-sel TNF inh | CYP2C9 inh | F-actin modifier | CYP2C19 inh | CYP2C9 act | CYP2C19 activ
CSc1nc2c(ccc3ccccc32)o1 | - | . | . | . | . | .
CCOC(=O)N1CCN(S(=O)(=O)c2ccc3c(c2)OCC(=O)N3)CC1 | - | - | - | - | - | -
Cc1cc(C)c(S(=O)(=O)N(C)CC(=O)NC2CCCC2)c(C)c1 | . | - | - | 80 | 2.2 | -
CCOC(=O)C1CCCN(C(=O)c2cc3nc(-c4ccc5c(c4)OCO5)cc(C(F)(F)F)n3n2)C1 (configuration not stated) | - | 56 | - | - | - | -
COc1ccc(S(=O)(=O)c2ccc(OC)c(OC)c2)cc1OC | - | - | - | 79 | - | -
COC(=O)CC(=O)CSc1nc2c(cc1C#N)CCC2 | - | - | - | - | - | -
COc1cc2c(cc1OC)C(C)N(C(=O)c1cc3ccccc3o1)CC2 (configuration not stated) | - | - | . | - | - | -
COc1cccc(-c2cc(C(F)(F)F)nc(N3CCCCC3)n2)c1 | . | - | - | - | - | -
